Structures are written as SMILES. Compounds without any hit were thinned out: in the full panel of roughly 83,000, 20% have a hit.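 Cells were grown in 96-well plates and exposed to the test compound at a single concentration for 48 hours; results are reported as percent growth, with values below 10 considered active.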 Unmarked numbers belong to inactive results. Calls of active or inactive are those of the source.

This assay deals with SF-539 CNS. In words: NCI-60 one-dose screen, 48 h (100 = growth as untreated, 0 = no growth, -100 = all killed). The following applies: 10 µM unless noted.
Consider `CNC(=O)c1cc(Oc2ccc3nc(NC(=O)Nc4ccc(CN5CCOCC5)c(C(F)(F)F)c4)sc3c2)ccn1`, for which the growth is 16.5%.
Under `Cc1cc(N/N=C/c2nc(-c3ccc(Cl)cc3)oc2C)c2cc(Br)ccc2n1` stands 87.3%; under `COc1ccc(-c2cc(-c3cccnc3)nc3sc4c(=O)n(-c5ccc(C)cc5)cnc4c23)cc1OC`, 89.4%; under `CN(C)c1ccc(/C=C\C2=[N+](C)c3ccccc3C2(C)C)cc1`, 22.1%.
Under `COc1ccc(-c2cc(-c3cccnc3)nc3sc4c(=O)n(-c5ccc(C)cc5)nnc4c23)cc1OC` stands 93.4%.
For the compound `COc1ccc(C/C(C)=C(\c2ccc(Cl)cc2)c2ccc(OCCN3CCCCCC3)cc2)cc1`, the growth is 90.8%.
With `O=C1C=CC(=O)N1c1ccc(Cc2ccc(N3C(=O)C=CC3=O)cc2)cc1`, the growth is 93.4%.
Next, `CN1CCN(Cc2ccc(NC(=O)c3[nH]ncc3Nc3ncnc4[nH]ccc34)cc2)CC1`: -65% (active).
Under `O=C(Nc1ccc(Oc2ccc(F)cc2)c(Cl)c1)c1cccnc1` stands 94.4%; under `OC(c1cccc(C(F)(F)F)c1)c1cnccc1NC1CCCCCC1` (stereo not drawn), 74.2%.
Next, `NS(=O)(=O)c1ccc(Nc2nc3n[nH]c(Nc4ccccc4)c3c(=O)[nH]2)cc1`: 97.1%; `O=C1/C(=C/c2ccccc2)CN(CCC(=O)N2C/C(=C\c3ccccc3)C(=O)/C(=C/c3ccccc3)C2)C/C1=C\c1ccccc1`: 90.9%; `CN1CCN(Cc2ccc(NC(=O)c3[nH]ncc3Nc3ncnc4c3CCC4)cc2)CC1`: -37.8% (active).
As to `O=C1C(=O)N(CCCCn2cc(CO)nn2)c2ccccc21`, the growth was 101%.
Consider `Cc1cc(Nc2nc(N3CCN(C)CC3)nc3ccccc23)n[nH]1`, for which the growth is 76.3%.
Next, `O=C(Nc1ccc(CN2CCOCC2)cc1)c1[nH]ncc1Nc1ncnc2sccc12`: -34.1% (active).
Under `O=C1/C(=C/c2ccc(Cl)c(Cl)c2)CN(C(=O)CCN2CCC(=NO)CC2)C/C1=C\c1ccc(Cl)c(Cl)c1` stands -93.7% (active); under `CCN(CC)CCCC(C)Nc1ccnc2c(OC)cccc12` (stereo not drawn), 116%.
Next, `COc1ccc(-c2cn3c(-c4ccc(OC)cc4)cnc3c(Oc3ccc4c(C)cc(=O)oc4c3)n2)cc1`: -21.1% (active); `CN1CCN(Cc2ccc(NC(=O)c3[nH]ncc3Nc3ncnc4sccc34)cc2)CC1`: -30.2% (active).
With `OCCNCCNc1c2ccccc2nc2ccccc12`, the growth is 69.8%.
For `CC[C@H](Nc1ncnc(N)c1C(N)=O)c1nc2cccc(NCc3ccc(C(=O)NO)cc3)c2c(=O)n1-c1ccccc1`, the growth was 75.1%.
Next, `CCCCCCCCCc1cc(CN2CCCCC2)c(O)c(CN2CCCCC2)c1`: 60.9%.
Under `CN1CCN(Cc2ccc(NC(=O)c3cncc(C#Cc4cnc(N)c5cccnc45)c3)cc2C(F)(F)F)CC1` stands -28.3% (active); under `C=C1CC2(OC1=O)C(=O)N(CCCCCCCCCCCCN1C(=O)C3(CC(=C)C(=O)O3)c3ccccc31)c1ccccc12` (stereo not drawn), 87.3%.
Consider `Cn1c2ccccc2c2c3c(c4c5ccccc5[nH]c4c21)C(=O)N(N)C3=O`, for which the growth was 20.2%.
Next, `Cn1c2ccccc2c2c3c(c4c5ccccc5n(CCCCCC#N)c4c21)C(=O)N(O)C3=O`: -33% (active); `O=C(CNC1C2CC3CC(C2)CC1C3)Sc1nnc2sc3ccccc3n12` (stereo not drawn): 94.3%; `C=CC[N+]1(CC)CCN=C1CCCCCCCCCCCCCCCCC` (stereo not drawn): -98.2% (active).
`CN1CCN(Cc2ccc(NC(=O)c3[nH]ncc3Nc3ccnc4ccsc34)cc2)CC1`: the growth is 2.32% (active).
On to `CN1/C(=C\C=C\C2=[N+](C)c3ccccc3C2(C)C)C(C)(C)c2ccccc21`, for which the growth was 5.93% (active).
Next, `CS(=O)(=O)c1ccc(-c2cnc3ccc(-c4cccc(S(C)(=O)=O)c4)nn23)cc1`: 24%; `COc1ccc(C/C(C)=C(\c2ccc(OCCN3CCCCCC3)cc2)c2ccc(OC(=O)C3CCCCC3)cc2)cc1`: 74.7%.
